Only some compounds are listed: those with a hit (about 2.4% of all), similar ones and a draw of the others.
miR-122 sensor = blocks miR-122 activity in Huh7 sensor cells. Huh7 miR-122 Renilla luciferase sensor, 48 h; neutral wells = 0, positive control = 100. hit rate 0.3% among 340,000. activation (reporter increase), % at 12.5 µM. AID 602342;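 active = mean replicate activation score at least 90 and every replicate individually at or above 90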;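 note: higher luciferase means less miR-122 activity so hits act as miR-122 inhibitors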
Wnt act = Wnt/beta-catenin pathway activation | Wnt/beta-catenin reporter cell assay, activator, plate reader | hit rate 1.2% among 300,000 | AID 743398 | activation, % at 9.35 µM; in the data active = activation above about 30%, passing the limit was not always enough;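 note: 0% = neutral control wells and 100% = positive control wells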
INS-1E GSIS act = GLuc luminescence reporter in INS-1E cells, primary screen for activators of glucose-dependent secretion of insulin; INS-1E GLuc reporter insulin secretion, 2-3 h; hit rate 0.61% among 370,000; AID 743287; activation, % at 16.6 µM;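 active = lowest replicate activation of at least 40%, so every replicate reaches that level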;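 note: 0% = median of neutral control wells and 100% = median of IBMX positive control wells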
DYRK1A inh = blocks rat Dyrk1A kinase activity; AID 504441; inhibition, % at 12.5 µM; hit rate 0.43% among 310,000; ADP-Glo luminescence, NFATc1 peptide; Q63470;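 note: plate controls were vehicle with enzyme for no effect and no enzyme for full effect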
NSD2 HMT inh = NSD2 (human) methyltransferase inhibition. NSD2 peptide methylation, AlphaScreen, 120 min. inhibition, % at 12.5 µM. hit rate 0.54% among 310,000
Target sequence (O96028 whole entry, looked up): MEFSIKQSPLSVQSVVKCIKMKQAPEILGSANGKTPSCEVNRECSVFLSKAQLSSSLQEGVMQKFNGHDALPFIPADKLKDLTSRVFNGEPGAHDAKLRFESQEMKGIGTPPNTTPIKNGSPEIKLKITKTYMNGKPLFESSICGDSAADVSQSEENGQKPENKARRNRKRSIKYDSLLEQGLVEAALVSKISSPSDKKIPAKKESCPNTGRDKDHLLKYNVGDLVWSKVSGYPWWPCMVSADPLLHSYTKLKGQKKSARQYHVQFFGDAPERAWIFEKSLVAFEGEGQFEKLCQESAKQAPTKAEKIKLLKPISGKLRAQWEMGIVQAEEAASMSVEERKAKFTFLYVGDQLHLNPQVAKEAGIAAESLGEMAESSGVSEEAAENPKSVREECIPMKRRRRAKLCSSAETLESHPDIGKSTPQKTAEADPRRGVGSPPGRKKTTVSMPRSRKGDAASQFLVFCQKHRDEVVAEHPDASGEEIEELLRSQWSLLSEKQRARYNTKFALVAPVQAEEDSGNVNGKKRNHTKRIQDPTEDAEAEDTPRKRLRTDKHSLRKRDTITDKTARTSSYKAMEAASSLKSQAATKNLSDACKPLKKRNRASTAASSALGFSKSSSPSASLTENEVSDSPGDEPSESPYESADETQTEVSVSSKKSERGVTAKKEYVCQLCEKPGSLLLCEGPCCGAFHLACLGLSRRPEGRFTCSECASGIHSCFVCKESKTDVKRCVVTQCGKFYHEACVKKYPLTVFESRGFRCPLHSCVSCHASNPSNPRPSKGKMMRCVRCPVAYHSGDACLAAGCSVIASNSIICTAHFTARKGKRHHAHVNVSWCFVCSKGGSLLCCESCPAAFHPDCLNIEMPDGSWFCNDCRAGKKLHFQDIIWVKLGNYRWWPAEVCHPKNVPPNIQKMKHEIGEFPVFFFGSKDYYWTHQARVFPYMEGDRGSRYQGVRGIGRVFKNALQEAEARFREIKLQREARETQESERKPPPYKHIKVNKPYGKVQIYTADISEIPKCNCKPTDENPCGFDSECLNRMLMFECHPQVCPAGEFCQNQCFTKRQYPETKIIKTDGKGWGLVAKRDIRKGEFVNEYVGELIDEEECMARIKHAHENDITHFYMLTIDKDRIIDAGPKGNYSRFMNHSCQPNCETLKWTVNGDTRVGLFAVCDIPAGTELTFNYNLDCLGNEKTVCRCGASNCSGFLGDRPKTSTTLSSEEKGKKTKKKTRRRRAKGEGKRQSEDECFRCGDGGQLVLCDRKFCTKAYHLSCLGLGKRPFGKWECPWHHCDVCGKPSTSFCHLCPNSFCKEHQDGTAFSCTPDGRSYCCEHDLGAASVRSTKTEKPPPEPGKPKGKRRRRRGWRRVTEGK
MITF TRPM1 HTS = MITF TRPM1 promoter activation in melanoma cells; SK-MEL-5 TRPM1-promoter luciferase, 24 h; % of positive control, neutral wells = 0; activation, % at 12.5 µM; hit rate 0.75% among 300,000; AID 588334;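 active = mean activation of at least 80% with every replicate also reaching 80%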;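 note: 0% = neutral control wells and 100% = parthenolide positive control wells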
Numbers without * were called inactive; . = no result given; ! = not confirmed by another sample; [ ] = another dose, or the depositor's remark. Cut-off read from the data, not from the text of the source, unless noted: active = inhibition above about 50%; inactive = the rest.

SMILES	miR-122 sensor	Wnt act	INS-1E GSIS act	DYRK1A inh	NSD2 HMT inh	MITF TRPM1 HTS
COc1ccccc1NC(=O)c1cnc(SCC(=O)NCC2CCCO2)n(C)c1=O (stereo not drawn)	-2	32*	5	.	-1	-68
O=C(O)c1ccc(-c2nc(-c3ccc(Cl)cc3)cs2)cc1	.	-4	-8	41	-1	118*
CC(=O)Nc1cccc(NC(=O)c2ccc(COc3ccccc3)cc2)c1	-5	-2	0	4	.	154*
CCc1ccc(OCC(=O)O/N=C(\N)c2ccccn2)cc1	-6	48*	1	.	20	.
O=C(Nc1ccc(Cl)c(Cl)c1)OCc1cccnc1	-1	18	.	3	-1	86*
COc1ccc(NC(=O)COC(=O)CNC(=O)C2CCCCC2)cc1OC	0	0	59*	3	-1	2
COc1ccc(C(=O)COC(=O)c2cccc(-n3cnnn3)c2)c(OC)c1	.	18	-1	14	0	92*
Cc1cc(S(=O)(=O)NCCCn2ccnc2)c(C)cc1Cl	.	-1	3	-6	1	.
CCOc1ccc(-c2nnn(CC(=O)NCc3ccc(F)cc3)n2)cc1OCC	.	1	14	-3	-2	-11
N=c1cc(C2(O)CCCCC2)n2c(nc3ccccc32)s1	-5	45*	.	28	-2	.
Cc1ccc(Nc2nc(C(=O)N3CCC(C(=O)NC(C)C)CC3)cs2)cc1	-4	58*	.	3	.	10
Cc1nc(COC(=O)c2c(C)nn(-c3ccccc3)c2C)cs1	-6	28	.	8	-43	86*
COc1ccc(NC(=O)CSc2ccccn2)cc1	-3	36*	.	-6	-1	.
Cc1cc(NC(=O)COc2ccc(C)c(C)c2)no1	-2	8	12	-6	-2	90*
CCCCNc1c(-c2ccc(SC3CCCCC3)cc2)nc2ccccn12	7	37*	-5	-5	-6	35
Cc1cccc(N=C2NC(=O)/C(=C/c3cccn3C)S2)c1C	1	2	-7	1	17	.
C[C@@H]1CCCCO[C@H](CN(C)Cc2ccc(C(=O)Nc3ccccc3N)cc2)[C@@H](C)CN([C@H](C)CO)C(=O)c2cc(N(C)C)ccc2O1	.	.	6	.	.	.
CO[C@@H]1CN(C)C(=O)c2ccc(NC(=O)c3nc4ccccc4s3)cc2OC[C@H](C)N(Cc2cccnc2)C[C@@H]1C	14[16.7 µM]	.	-19	.	.	.
Cc1nn(-c2ccccc2)c(C)c1/C=N/Nc1nc2ccccc2[nH]1	-26	173*	-19	4	0	25
COc1ccc(C(=O)N/N=C/C(=O)c2ccccc2)cc1	-1	32*	24	6	0	78
CCC(=O)N1CC2(CN(C(=O)CN3CCOCC3)C2)c2c([nH]c3cc(OC)ccc23)[C@@H]1CO	.	.	-9	.	.	.
COc1cc2ncnc(NCc3cccs3)c2cc1OC	.	0	11	-1	-2	43
O=C(C[C@H]1CC[C@@H](NC(=O)c2ccc(F)cc2)[C@H](CO)O1)NCc1ccncn1	.	.	-5	.	.	.
C[C@@H]1CN([C@H](C)CO)S(=O)(=O)c2ccc(-c3cccc(C#N)c3)cc2O[C@@H]1CN(C)Cc1cccc(F)c1	-7[16.7 µM]	.	13	.	.	.
CCNc1nc(Oc2ccc(C(=O)OC)cc2)nc(N(C)C)n1	2	.	.	-8	1	5
SMILES	miR-122 sensor	Wnt act	INS-1E GSIS act	DYRK1A inh	NSD2 HMT inh	MITF TRPM1 HTS
O=C(O)c1ccccc1C(=O)N1CCN(c2cccc(Cl)c2)CC1	-2	1	.	.	-1	0
Cc1ccc(C(=O)CC(SCC(=O)O)c2ccc([N+](=O)[O-])cc2)cc1 (stereo not drawn)	.	90*	2	1	10	14
COC(=O)C[C@H]1C[C@@H]2c3cc(NC(=O)NC4CCCC4)ccc3O[C@@H]2[C@H](CO)O1	4[16.7 µM]	.	11	.	.	.
COc1ccc(CCN2C(=S)N(C)C(=O)C2CC(=O)Nc2ccc(OC)cc2)cc1 (stereo not drawn)	-3	-6	-48	-3	-2	18
CCc1ccc(C(=O)COC(=O)c2cccnc2Cl)cc1	-3	44*	-3	0	7	23
CCc1nc2oc3ccccc3c(=O)c2c(=O)n1-c1ccccc1	4	53*	.	-1	0	35
Cc1ccc(S(=O)(=O)N[C@@H]2C=C[C@@H](CC(=O)NCCN3CCCCC3)O[C@@H]2CO)cc1	3[16.7 µM]	.	-1	.	.	.
NNC(=O)c1cccnc1Oc1ccccc1	1	-4	44*	8	-3	-1
COC(=O)C1=C(C)N(Cc2ccc(C(F)(F)F)cc2)C(=NCc2ccccc2)NC1c1ccc(C(F)(F)F)cc1 (stereo not drawn)	.	-17	460*	.	.	.
CSc1ccccc1-c1nnc(-c2ccc(C)cc2)o1	3	.	-3	-16	1	51
CSc1ccc(/C=N/N(C)S(=O)(=O)c2ccc(C)cc2)cc1	3	0	121*	0	-2	-8
CO[C@@H]1CN(C)C(=O)c2cc(NC(=O)c3ccno3)ccc2OC[C@H](C)NC[C@@H]1C	17[16.7 µM]	.	2	.	.	.
Cc1n[nH]c(C)c1N=Nc1ccc(Br)cc1	.	1	26	34	6	6
C[C@H](CO)N1C[C@H](C)[C@H](CN(C)S(=O)(=O)c2ccc(Cl)cc2)OCCCC[C@H](C)Oc2ccc(NC(=O)NC3CCCCC3)cc2C1=O	-7[16.7 µM]	.	-4	.	.	.
CN(C)c1ccc(/C=N/NC(=O)CSc2ccccn2)cc1	-1	48*	0	.	8	.
O=C(c1ccncc1)N1C[C@H]2[C@@H](c3ccccc31)[C@@H](CO)N2C(=O)Nc1ccc(F)cc1	21[16.7 µM]	.	-3	.	.	.
C[C@@H]1CN([C@H](C)CO)C(=O)c2cc(Br)cnc2O[C@H]1CN(C)C(=O)C1CC1	0[16.7 µM]	.	20	.	.	.
COc1ccc(NC(=S)Nc2ccccn2)c(OC)c1	9	55*	.	19	-1	.
N#C/C(=N\Nc1ccccc1F)C(=N)N1CCCCC1	14	28	.	12	0	85*
O=C(C[C@@H]1CC[C@H](NC(=O)C2CC2)[C@H](CO)O1)Nc1ccccc1	.	.	7	.	.	.
Cc1ccc2nc(C)c(C)nc2c1N	113*	.	.	-2	0	9
COc1ccc2cc3cc(C(=O)NCCN4CCc5ccccc5C4)oc3nc2c1	2	.	.	77*	.	22
O=C(NCCCN1CCOCC1)c1ccc2nc(-c3ccc(F)cc3)c(-c3ccc(F)cc3)nc2c1	.	.	.	.	4	.
O=C1NC(=O)C2(CCCCC2C2CCCCC2)N1 (stereo not drawn)	0	-1	62*	.	-1	-1
C[C@@H]1CN([C@H](C)CO)C(=O)CCCn2cc(nn2)CO[C@H]1CN(C)S(=O)(=O)c1cccs1	19[16.7 µM]	-1	41*!	.	.	.

Bioassay records: PubChem BioAssay, Broad Institute
